# Structures can show the parent of a compound that is named as a salt.
# What was measured:
# [1] = tested on: U-2932; assay: growth inhibition by drug alone (1 - RLU/untreated control) (fraction); higher = stronger inhibition; settings: 177Lu-lilotomab satetraxetan 0 ug/ml
# In short: (§1)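 A radiolabelled anti-CD37 antibody conjugate (~600 MBq/mg) was applied for 18 h at 0.5 µg/ml to RIVA and 1 µg/ml to U-2932 cells, with untreated cells run alongside. All cells were washed and seeded at 3,000 cells/well onto library-printed plates at 10/100 nM (RIVA) or 10/1,000 nM (U-2932). Growth inhibition was based on RealTime-Glo luminescence compared with untreated no-drug wells. Daily reads began on day 3 after 1 h at 37°C, with each value being 1 − RLU/mean of the 48 such wells on that plate.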
# [2] = tested on: RIVA; assay: as above; settings: 177Lu-lilotomab satetraxetan 0 ug/ml
# In short: as §1
# [3] = tested on: U-2932; assay: growth inhibition by drug plus 177Lu-lilotomab satetraxetan (1 - RLU/untreated control) (fraction); higher = stronger inhibition; settings: 177Lu-lilotomab satetraxetan 1 ug/ml
# In short: as §1
# [4] = tested on: RIVA; assay: as above; settings: 177Lu-lilotomab satetraxetan 0.5 ug/ml
# In short: as §1
SMILES,"growth inhibition by drug alone ([1]; 10 nM, time (day): 3)","growth inhibition by drug alone ([1]; 10 nM, time (day): 4)","growth inhibition by drug alone ([1]; 10 nM, time (day): 5)","growth inhibition by drug alone ([1]; 10 nM, time (day): 6)","growth inhibition by drug alone ([1]; 1000 nM, time (day): 3)","growth inhibition by drug alone ([1]; 1000 nM, time (day): 4)","growth inhibition by drug alone ([1]; 1000 nM, time (day): 5)","growth inhibition by drug alone ([1]; 1000 nM, time (day): 6)","growth inhibition by drug alone ([2]; 10 nM, time (day): 3)","growth inhibition by drug alone ([2]; 10 nM, time (day): 4)","growth inhibition by drug alone ([2]; 10 nM, time (day): 5)","growth inhibition by drug alone ([2]; 10 nM, time (day): 6)","growth inhibition by drug alone ([2]; 100 nM, time (day): 3)","growth inhibition by drug alone ([2]; 100 nM, time (day): 4)","growth inhibition by drug alone ([2]; 100 nM, time (day): 5)","growth inhibition by drug alone ([2]; 100 nM, time (day): 6)","growth inhibition by drug plus 177Lu-lilotomab satetraxetan ([3]; 10 nM, time (day): 3)","growth inhibition by drug plus 177Lu-lilotomab satetraxetan ([3]; 10 nM, time (day): 4)","growth inhibition by drug plus 177Lu-lilotomab satetraxetan ([3]; 10 nM, time (day): 5)","growth inhibition by drug plus 177Lu-lilotomab satetraxetan ([3]; 10 nM, time (day): 6)","growth inhibition by drug plus 177Lu-lilotomab satetraxetan ([3]; 1000 nM, time (day): 3)","growth inhibition by drug plus 177Lu-lilotomab satetraxetan ([3]; 1000 nM, time (day): 4)","growth inhibition by drug plus 177Lu-lilotomab satetraxetan ([3]; 1000 nM, time (day): 5)","growth inhibition by drug plus 177Lu-lilotomab satetraxetan ([3]; 1000 nM, time (day): 6)","growth inhibition by drug plus 177Lu-lilotomab satetraxetan ([4]; 10 nM, time (day): 3)","growth inhibition by drug plus 177Lu-lilotomab satetraxetan ([4]; 10 nM, time (day): 4)","growth inhibition by drug plus 177Lu-lilotomab satetraxetan ([4]; 10 nM, time (day): 5)","growth inhibition by drug plus 177Lu-lilotomab satetraxetan ([4]; 10 nM, time (day): 6)","growth inhibition by drug plus 177Lu-lilotomab satetraxetan ([4]; 100 nM, time (day): 3)","growth inhibition by drug plus 177Lu-lilotomab satetraxetan ([4]; 100 nM, time (day): 4)","growth inhibition by drug plus 177Lu-lilotomab satetraxetan ([4]; 100 nM, time (day): 5)","growth inhibition by drug plus 177Lu-lilotomab satetraxetan ([4]; 100 nM, time (day): 6)"
COc1ccc(-c2oc3cc(OC)ccc3c2C(=O)c2ccc(C#N)cc2)cc1,0.084,0.0751,0.0436,-0.022,-0.0181,0.0261,-0.052,-0.253,-0.046,-0.0513,-0.124,-0.374,-0.0825,-0.0731,-0.0858,-0.201,-0.0286,-0.00458,0.0392,0.0337,-0.0968,0.0212,0.0134,0.0408,0.441,0.559,0.571,0.572,0.391,0.503,0.507,0.483
O=C(Nc1ccccc1-c1cn2c(CN3CCNCC3)csc2n1)c1cnc2ccccc2n1,0.102,0.0775,-0.0151,-0.0612,0.0868,0.0879,0.00704,-0.1,0.0628,0.0902,0.0591,-0.163,-0.0368,-0.02,-0.0409,-0.193,0.0225,0.0594,0.101,0.14,0.141,0.171,0.103,0.146,0.404,0.522,0.563,0.562,0.418,0.513,0.516,0.514
Cn1nnc2c(C(N)=O)ncn2c1=O [Temozolomide],0.0892,0.0648,-0.0333,-0.0967,-0.0354,0.0378,-0.0162,-0.101,0.0977,0.0337,-0.0714,-0.291,0.0972,0.055,0.0367,-0.03,0.00136,0.0294,0.0193,0.0893,-0.0214,0.119,0.126,0.194,0.398,0.513,0.538,0.549,0.493,0.527,0.53,0.509
COc1cc(Nc2ncc(F)c(Nc3ccc4c(n3)N(COP(=O)(O)O)C(=O)C(C)(C)O4)n2)cc(OC)c1OC,-0.000834,-0.000602,0.00162,0.0946,0.00804,-0.00449,-0.047,-0.0248,-0.112,-0.134,-0.185,-0.286,-0.0605,-0.0606,-0.107,-0.168,0.0179,0.0218,0.0539,0.209,-0.0117,0.00967,0.0277,0.162,0.382,0.517,0.542,0.553,0.413,0.448,0.452,0.437
CC(C)(C)c1cc(NC(=O)Nc2ccc(-c3cn4c(n3)sc3cc(OCCN5CCOCC5)ccc34)cc2)no1 [Quizartinib (AC220)],0.0329,-0.0112,-0.0203,0.0321,-0.0933,-0.0955,-0.0983,0.0473,-0.0494,-0.0577,-0.051,-0.0533,-0.339,-0.307,-0.369,-0.46,0.0106,0.0631,0.109,0.208,-0.105,-0.0657,-0.0306,0.182,0.463,0.533,0.557,0.567,0.27,0.368,0.377,0.391
NC(=O)Nc1cc(-c2cccc(F)c2)sc1C(=O)N[C@H]1CCCNC1,0.0534,0.00627,-0.197,-0.0587,0.942,0.955,0.959,0.962,0.0596,0.0145,-0.0537,-0.23,0.0812,0.0623,0.0116,-0.14,-0.0183,0.0423,0.122,0.155,0.964,0.971,0.974,0.978,0.318,0.362,0.396,0.43,0.139,0.161,0.178,0.185
"CN(C)CCOc1ccc(/C(=C(/CCCl)c2ccccc2)c2ccccc2)cc1 [Toremifene Citrate (Fareston, Acapodene)]",0.147,0.112,-0.00292,-0.0137,0.104,0.101,-0.00882,0.0143,0.218,0.188,0.166,-0.0195,0.0631,0.0479,0.00246,-0.0264,0.111,0.144,0.204,0.262,0.0949,0.116,0.163,0.312,0.724,0.722,0.729,0.733,0.696,0.711,0.713,0.72
C=CCc1cccc(/C=N/NC(=O)CN2CCN(Cc3ccccc3)CC2)c1O,0.126,0.104,0.0863,0.00412,0.161,0.136,0.0263,-0.0573,-0.0454,0.0184,-0.0886,-0.379,-0.195,-0.0942,-0.0824,-0.181,0.0573,0.108,0.173,0.215,0.15,0.163,0.17,0.249,0.608,0.648,0.666,0.668,0.392,0.492,0.488,0.509
O=C(Nc1cccc(Cl)c1)Nc1ncc(CCNc2ncnc3ccsc23)s1,0.0932,0.0546,0.111,0.319,0.16,0.209,0.218,0.355,0.0836,0.115,0.215,0.331,0.0102,0.0483,0.135,0.239,0.0766,0.0714,0.202,0.505,0.201,0.317,0.351,0.495,0.463,0.543,0.579,0.666,0.389,0.481,0.511,0.596
COc1ccc2c3n(c(=NC(=O)c4cccnc4)nc2c1OC)CCN3,0.1,0.0853,-0.0391,-0.132,0.165,0.128,0.0515,0.0321,0.159,0.0605,-0.0752,-0.345,0.0975,0.0435,0.0156,-0.048,0.021,0.066,0.0894,0.178,0.192,0.175,0.166,0.278,0.429,0.534,0.559,0.569,0.482,0.53,0.551,0.551
Cc1oc(S(=O)(=O)N2CCCCC2)cc1NC(=O)Nc1ccccc1,0.104,0.0184,-0.0595,-0.0798,-0.0127,0.0108,-0.117,-0.249,0.0245,0.075,-0.0191,-0.188,0.0283,0.0927,0.052,-0.0369,0.0412,0.101,0.11,0.174,-0.0876,0.0154,-0.000234,0.0155,0.422,0.557,0.585,0.576,0.511,0.598,0.601,0.574
C[C@@H](O[C@H]1OCCN(Cc2n[nH]c(=O)[nH]2)[C@H]1c1ccc(F)cc1)c1cc(C(F)(F)F)cc(C(F)(F)F)c1 [Aprepitant (MK-0869)],-0.0806,-0.0554,-0.0486,0.0358,-0.0765,-0.0282,-0.0265,-0.0573,-0.223,-0.258,-0.291,-0.358,-0.233,-0.342,-0.277,-0.366,-0.142,-0.123,-0.143,-0.121,-0.075,0.0386,0.0779,0.19,0.306,0.465,0.481,0.488,0.319,0.43,0.441,0.419
Cc1cnc(NC(=O)Nc2cc(Br)c(C)cc2OC[C@@H]2CNCCO2)cn1,0.0563,0.0329,0.0344,0.113,0.227,0.217,0.207,0.233,-0.0313,-0.0243,-0.0759,-0.161,0.0523,0.0207,-0.0517,-0.0919,-0.00545,0.00557,0.0372,0.164,0.245,0.335,0.376,0.486,0.47,0.531,0.56,0.57,0.176,0.216,0.235,0.246
O=NN(CCCl)C(=O)NC1CCCCC1 [Lomustine (CeeNU)],0.0125,-0.0069,-0.0761,-0.178,-0.00465,0.00866,-0.0378,0.00712,-0.055,-0.0849,-0.137,-0.324,-0.313,-0.232,-0.254,-0.408,0.00156,0.0498,0.0878,0.11,-0.00262,0.0596,0.0893,0.149,0.573,0.596,0.607,0.603,0.383,0.486,0.488,0.501
O=C(O)CCCc1ccccc1 [4-Phenylbutyrate],0.0701,0.0509,0.00363,-0.192,0.0343,0.0446,-0.0113,-0.154,-0.0798,-0.0476,-0.148,-0.516,-0.401,-0.277,-0.308,-0.483,0.0355,0.105,0.141,0.163,0.0377,0.0642,0.124,0.195,0.43,0.538,0.547,0.56,0.419,0.5,,

# Source: the supplement of paper PMC6897291
